Screening data: PubChem BioAssay, National Center for Advancing Translational Sciences (NCATS)
DT40 TDP1 CPT: DT40-hTDP1 cell growth loss with CPT | Potency, µM (highest dose often 46.2 µM), without a hit: top-dose activity change, negative = growth inhibition, most hits filed as inhibitors | hit rate 12% among 420,000 | chicken DT40 Tdp1-/-;hTDP1 cells + 20 nM CPT, ATP luminescence, 48 h; note: potency is the fitted concentration of half-maximal effect; nearly all actives have a fitted effect of over 55% in size
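Chicken DT40 Tdp1-/- cells complemented with human TDP1, 400 cells/well, exposed to compounds plus 20 nM camptothecin for at least 48 h at 37 C; viability read as ATP content by CellTiter-Glo luminescence.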
Giardia killer: kills Giardia lamblia; Giardia lamblia trophozoite viability; activity change, % at 7.66 µM, hits read low; hit rate 0.15% among 340,000; AID 540267; in the data active = activity change below about -80%; inconclusive = between about -30% and that limit;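 note: parasites exposed to compound for two days anaerobically before the ATP read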
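Anaerobic 48 hrs incubation at 37 deg C of 100 trophozoites/well with test compounds; ATPLite 1-Step luminescence, 15-30 min RT, reports cellular ATP as viability.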
ELG1 DNA repair: inhibitors of ELG1-dependent DNA repair in HEK293T cells. HEK293T ELG1-luciferase reporter, luminescence, 16 h; DNA damage induced by 5-fluorouridine. Potency, µM (highest dose often 46.1 µM), without a hit: at the top dose activity change, negative = inhibition, hits mostly inhibitors. hit rate 2.3% among 330,000; note: potency is the fitted concentration of half-maximal effect; nearly all actives have a fitted effect of over 55% in size
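In this reporter screen, reduction of luminescence relative to DMSO vehicle indicated activity. Compounds and 5-fluorouridine were added together to 2,000 cells per well, incubated for 16 hr at 37 °C, then developed with ONE-Glo.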
DT40 TDP1 no CPT: qHTS for Inhibitors of human tyrosyl-DNA phosphodiesterase 1 (TDP1): qHTS in cells in absence of CPT | DT40 Tdp1-/- hTDP1 cells, no CPT, ATP luminescence, 48 h | Potency, µM (doses to about 46.2 µM), without a hit: at the top dose activity change, negative = growth inhibition, actives largely listed as inhibitors | hit rate 15% among 420,000 | AID 686978, 2013; note: potency is the fitted concentration of half-maximal effect; nearly all actives have a fitted effect of over 55% in size
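Growth kinetics read by CellTiter-Glo luminescence after ≥48 hr at 37 °C. Cells: DT40 Tdp1-/- stably carrying human TDP1, 400 per well, compound exposure in the absence of CPT (DMSO vehicle).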
TDP1 block: inhibitors of human tyrosyl-DNA phosphodiesterase TDP1; Q9NUW8; recombinant TDP1, AlphaScreen DNA substrate cleavage; Potency, µM (doses to about 130 µM), for the others: at the top dose activity change, negative = inhibition, actives largely listed as inhibitors; hit rate 0.28% among 350,000; AID 485290; note: potency is the fitted concentration of half-maximal effect; nearly all actives have a fitted effect of over 40% in size
Target sequence (Q9NUW8 whole entry, looked up): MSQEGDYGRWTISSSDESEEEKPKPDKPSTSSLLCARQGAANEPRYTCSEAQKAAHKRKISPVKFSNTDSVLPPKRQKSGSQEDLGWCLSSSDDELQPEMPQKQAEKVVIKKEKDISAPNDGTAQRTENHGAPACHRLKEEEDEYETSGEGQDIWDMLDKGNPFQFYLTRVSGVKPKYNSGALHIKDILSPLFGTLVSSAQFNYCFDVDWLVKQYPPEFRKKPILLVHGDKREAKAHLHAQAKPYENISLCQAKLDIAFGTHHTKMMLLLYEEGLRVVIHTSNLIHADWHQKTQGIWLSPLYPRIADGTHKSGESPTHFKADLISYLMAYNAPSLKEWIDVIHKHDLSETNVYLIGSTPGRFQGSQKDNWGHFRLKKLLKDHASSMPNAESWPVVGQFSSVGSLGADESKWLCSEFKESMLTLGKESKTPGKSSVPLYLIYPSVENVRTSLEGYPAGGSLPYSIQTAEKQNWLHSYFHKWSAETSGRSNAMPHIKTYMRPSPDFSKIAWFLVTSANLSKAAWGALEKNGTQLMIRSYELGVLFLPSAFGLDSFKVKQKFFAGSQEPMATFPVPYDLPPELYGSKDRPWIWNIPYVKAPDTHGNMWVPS
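AlphaScreen read-out: signal falls as enzyme removes the 3' tyrosine-FITC from a 5'-biotinylated DNA oligo (15 nM, 5 min, RT). Enzyme was E. coli-made recombinant Tdp1 at 1 nM, exposed to compound for 15 min beforehand; beads 10 ug/ml, 10 min.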
IL-1B inflam inh: inhibitors of inflammasome signaling (IL-1 beta secretion) | THP-1 LPS/ATP IL-1B secretion, AlphaLISA, 16 h; active compounds read low | activity change, % at 57.5 µM | hit rate 4.7% among 360,000; in the data active = activity change below about -50%; inconclusive = mostly about -30% to -49%
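Secreted IL-1B measured by AlphaLISA bead assay after 16 h compound exposure of THP-1 cells; compounds (final up to 57.5 uM) added 1 h before LPS (250 ng/mL) and ATP (1.25 mM) stimulation; lower signal means less secretion.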
* marks the source's active call; other numbers are inactive results; ? = inconclusive; · = not tested or not shown; [ ] = another dose, or the depositor's remark. Compounds with a hit are over-represented: about 19% of the library has one in this group of screens. Unless noted, calls come from the whole dose curve; as a rule, active = well fitted curve in the direction sought with a large enough effect; inconclusive = small, poorly fitted or top-dose-only effect, or another doubt; inactive = no such curve, though single readings can be large; an effect the other way counts as inactive or inconclusive. % is set by controls: 0 for no effect and ±100 for the full control effect.

SMILES	DT40 TDP1 CPT	Giardia killer	ELG1 DNA repair	DT40 TDP1 no CPT	TDP1 block	IL-1B inflam inh
CN1N=C(C(=O)N2CCOc3ccc(CN4CCCC(C(=O)c5cccnc5)C4)cc3C2)CCC1=O (stereo not given)	3.8%[9.04 µM]	·	·	?	·	·
O=C(Nc1cccnc1)c1ccccc1-c1ccccc1	?	-2.3	6.5%	13.9%	4.8%	19.3
CC(C)(C)C(=O)N1CCN(c2nc3ccc(Cl)cc3s2)CC1	?	-8.5	?	23.1µM*	·	?
Cc1ccc(CC(=O)Nc2ccc(Cl)cn2)cc1	9.0%	-15.6	?	-18.4%	1.6%	-5.8
Cc1cc2cc(CNC(=O)c3ccc(Br)o3)ccc2n1C	25.9µM*	25.0	-7.9%	-26.7%	·	22.5
CCC(/C=C/C(C)C1CCC2C3CCC4=CC(=O)CC[C@@]4(C)C3CC[C@@]12C)C(C)C (stereo not given in full)	-9.0%	·	·	4.4%	-6.9%[56.1 µM]	·
COc1ccc(-c2cc(C(C)=O)c(C)n2CCC(=O)Nc2cc(C)ccc2OC)cc1	16.4µM*	·	·	18.4µM*	4.7%	·
Cc1ccc(NC(=O)Cn2c(-c3ccc4c(c3)OCO4)cn(-c3ccccc3)c2=O)cc1C	-3.5%	·	·	-12.7%	0.0%	·
OCCCNc1nc(-c2ccccc2)nc2c1oc1ccccc12	-13.5%	-18.6	23.1µM*	?	7.1%	-24.8
CCC1(C)Cc2ccccc2-c2[nH][nH]c(=O)c21 (stereo not given)	0.7%	26.3	?	-20.9%	0.0%	-8.3
COc1ccc(C(=O)C[n+]2cccc3cc(OC)ccc32)cc1	?	4.2	-34.6%	20.6µM*	·	-0.5
O=C(CSc1ncc(-c2ccccc2)n1CC1CCCO1)N1CCCCC1 (stereo not given)	-8.9%	-8.4	0.0%	-16.3%	5.7%	-13.6
COc1cc(C(=O)O/N=C2/C=C(C)C(=O)C=C2C)cc(OC)c1OC	8.2µM*	-25.1	11.6%	2.06µM*	2.7%	17.5
CN(C)CCN(C(=O)c1ccc2ccccc2c1)c1nc2ccc(F)cc2s1	-18.5%	-10.2	25.1%	-20.9%	17.0%	-19.2
CC(C)Cn1c(N)c(C(=O)COC(=O)c2c(F)cccc2F)c(=O)n(C)c1=O	-25.6%	-23.6	?	-13.3%	1.2%	3.7
COc1cc2c(cc1OC)CN(C(=O)CCNS(=O)(=O)c1ccccc1F)CC2	6.1%	9.9	1.7%	?	1.5%	29.3
Cc1ccc(Nc2cc(C)nc3nc(Cc4ccc(Cl)cc4)nn23)cc1	18.4µM*	·	·	14.6µM*	2.3%	·
O=C(NCc1ccccc1)c1nc(S(=O)(=O)Cc2ccccc2)ncc1Cl	2.91µM*	11.5	-22.7%	2.31µM*	1.3%	-97.6*
CC1C(=O)C(C)C(c2ccc([N+](=O)[O-])cc2)NC1c1ccc([N+](=O)[O-])cc1 (stereo not given)	?	-7.3	-26.1%	18.4µM*	4.8%	-8.1
CC(=O)C1=CCC(c2ccc(C)cc2)N(S(=O)(=O)c2ccc(Cl)cc2)C1 (stereo not given)	?	·	·	16.4µM*	·	?
COC(=O)[C@@]12C[C@@H](CC(=O)NCCC(C)C)C(=O)N(Cc3ccco3)C1=CCC(C)(C)C2	?	·	·	?	·	-17.9
CCS(=O)(=O)N1Cc2ccccc2CC1C(=O)N(C)CC(=O)Nc1ccc(F)c(F)c1F (stereo not given)	-3.4%	-11.8	5.9%	-20.9%	·	-2.8
O=[S@]1Oc2ccccc2-c2ccccc21	?	-16.5	·	13µM*	·	?
COc1ccc(NC(=O)[C@H](C)NC(=O)C2CCN(S(=O)(=O)c3ccc(C)cc3)CC2)cc1	4.4%	9.7	9.6%	-6.0%	2.5%	-22.7
COc1cccc(CC2(CO)CCCN(Cc3cc4ccccc4[nH]3)C2)c1 (stereo not given)	?	21.8	5.5%	?	·	-53.5*
CCn1cnc2cc(NC(=O)c3cccs3)ccc21	-12.3%	-12.9	?	-1.7%	5.1%	-18.4
C=CCn1c(SCC(=O)NCCOC)nnc1-c1cc2c(s1)CCC(CC)C2 (stereo not given)	?	6.1	?	18.4µM*	0.0%	-18.7
